The sample as a whole holds a higher share of hits than the screen did.
Tb PYK inh = qHTS of Trypanosoma Brucei Inhibitors | 0.12% of 410,000 active | TbPYK enzyme, Kinase-Glo Plus ATP luminescence, 45 min | Potency, µM (titrated, usually from 76.8 µM), without a hit: at the top dose activity, negative = inhibition, actives largely listed as inhibitors | pyruvate kinase (Trypanosoma brucei), Q57TT1; further: potency means the concentration at half of the fitted maximal effect; on the % scale 0 is the no-effect control and ±100 the full control effect; nearly all actives have a fitted effect of over 50% in size
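Assay buffer: 50 mM TEA pH 7.2, 100 mM KCl, 10 mM MgCl2, 0.05% BSA, 0.01% Tween-20. Pyruvate kinase from T. brucei plus substrate met compound, then ADP (130 uM final). Luminescence was read post 45 min RT.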
FBPA Giardia inh = qHTS Assay for Inhibitors of Fructose-1,6-bisphosphate Aldolase from Giardia Lamblia; A8B2U2; purified Giardia FBPA; Potency, µM (doses to about 59.6 µM), for the others: at the top dose activity, negative = inhibition, most hits filed as inhibitors; 0.71% of 290,000 active; AID 2451, 2010; further: potency means the concentration at half of the fitted maximal effect; on the % scale 0 is the no-effect control and ±100 the full control effect; nearly all actives have a fitted effect of over 55% in size
Target sequence (A8B2U2 whole entry, looked up): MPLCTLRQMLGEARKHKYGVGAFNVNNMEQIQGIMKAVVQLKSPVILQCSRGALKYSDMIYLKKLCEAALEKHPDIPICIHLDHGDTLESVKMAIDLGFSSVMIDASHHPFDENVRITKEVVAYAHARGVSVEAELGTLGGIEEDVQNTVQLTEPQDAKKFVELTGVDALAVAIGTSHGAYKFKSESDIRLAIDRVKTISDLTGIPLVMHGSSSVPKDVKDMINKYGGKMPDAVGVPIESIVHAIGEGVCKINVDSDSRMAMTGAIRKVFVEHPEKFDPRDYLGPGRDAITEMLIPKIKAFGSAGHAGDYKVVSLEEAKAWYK
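40 nM FBPA preincubated 10 min at RT with compound (up to 57.5 uM final), then substrate plus GAPDH/TPI/NAD/arsenate coupling and diaphorase/resazurin added. Fluorescence read after 20 min at RT, 525/598 nm.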
Sm TGR block = qHTS Assay for the Inhibitors of Schistosoma Mansoni Peroxiredoxins; Schistosoma mansoni thioredoxin glutathione reductase (TGR), Q962Y6; purified TGR, DTNB reduction, TNB absorbance 405 nm; Potency, µM (doses to about 114 µM), for inactives: at the highest dose activity change, negative = inhibition, hits mostly inhibitors; 3% of 360,000 active; AID 485364, 2010; further: potency means the concentration at half of the fitted maximal effect; on the % scale 0 is the no-effect control and ±100 the full control effect; nearly all actives have a fitted effect of over 60% in size
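Kinetic colorimetric format: TGR-catalysed, NADPH-driven DTNB reduction monitored via TNB absorbance. Enzyme dispensed at 20 nM; compound exposure 15 min at room temperature before reaction start.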
Shiga inhibitor = A qHTS for Small Molecule Inhibitors of Shiga Toxin | Vero cells, Shiga toxin protein synthesis inhibition reporter | 9.2% of 290,000 active | inhibition, % at 38.7 µM; in the data active means inhibition mostly above about 28%, no sharp cut-off; inactive means mostly below about 43%; further: 0% is about no effect
LmPK inhibitor = qHTS Assay for Inhibitors of Leishmania Mexicana Pyruvate Kinase (LmPK). purified LmPK, Kinase-Glo ATP luminescence, 1 h. Potency, µM (doses to about 57.5 µM), for inactives: at the top dose activity change, negative = inhibition, actives largely listed as inhibitors. 0.37% of 290,000 active. AID 1721, 2009; further: potency means the concentration at half of the fitted maximal effect; on the % scale 0 is the no-effect control and ±100 the full control effect
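Purified LmPK (0.1 nM) converted ADP (0.1 mM) to ATP with PEP (0.5 mM) in imidazole buffer pH 7.2 with KCl and MgCl2, 1 h at room temperature. ATP was read by Kinase-Glo luminescence; data normalized to uninhibited and no-enzyme controls.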
Cycloheximide cs = Cycloheximide Counterscreen for Small Molecule Inhibitors of Shiga Toxin | cell reporter, cycloheximide protein synthesis inhibition counterscreen | max response, % | 12% of 300,000 active | AID 2314, 2010; in the data active means max response mostly above about 13%, no sharp cut-off; inactive means mostly below about 14%; further: read at 38.3 µM for the half of the compounds with a filed dose; 0% is about no effect
The depositor's hits bear a star; [ ] = remark or other dose. Unless noted, the call rests on the fitted dose curve; in most records, active means well fitted curve in the direction sought with a large enough effect; inconclusive means small, poorly fitted or top-dose-only effect, or another doubt; inactive means no such curve, though single readings can be large; an effect the other way counts as inactive or inconclusive.

What do the screens show for `COc1cccc(CNCCc2cccc(F)c2)c1OC`?
Tb PYK inh: 2.2%; FBPA Giardia inh: inconclusive; Sm TGR block: inconclusive; LmPK inhibitor: 1.8%; Cycloheximide cs: -1.8

What do the screens show for `COc1ccc(C(=O)N/N=C(/C)c2cccc(NC(=O)c3ccccc3F)c2)cc1`?
Tb PYK inh: 1.1%; Sm TGR block: 6.9%; Shiga inhibitor: 25.4; LmPK inhibitor: -1.6%; Cycloheximide cs: 20.3

Results for Cc1ccc([N+](=O)[O-])cc1NC(=O)C1CCCC1 ?
Tb PYK inh: 0.4%; FBPA Giardia inh: -2.7%; Sm TGR block: -23.6%; Shiga inhibitor: -11.8; LmPK inhibitor: -0.3%; Cycloheximide cs: -2.7

What do the screens show for `O=C(Nc1nc2ccc(F)cc2s1)c1cccc(S(=O)(=O)N2CCc3ccccc32)c1`?
Tb PYK inh: -2.1%; FBPA Giardia inh: 1.7%; Sm TGR block: inconclusive; Shiga inhibitor: 35.3; LmPK inhibitor: -1.5%; Cycloheximide cs: 24.4*

Results for Cc1csc(NC(=O)Cc2ccc(F)cc2)n1 ?
Tb PYK inh: -4.2%; FBPA Giardia inh: 13.0%; Sm TGR block: 0.0%; Shiga inhibitor: 76.6*; LmPK inhibitor: 8.1%; Cycloheximide cs: 34.0*

What do the screens show for `c1ccc(COc2ccc(-c3sc(Nc4ccccc4)n[n+]3-c3ccccc3)cc2)cc1`?
FBPA Giardia inh: inconclusive; Sm TGR block: -15.2%; Shiga inhibitor: 34.7*; LmPK inhibitor: 2.8%; Cycloheximide cs: 20.1*

What do the screens show for `Nc1ccc(S(=O)(=O)NCc2ccccc2)cc1`?
Tb PYK inh: -0.2%

Results for CC(C)c1nnc(NC(=O)CCS(=O)(=O)c2nc(-c3cccs3)cc(C(F)(F)F)n2)s1 ?
Tb PYK inh: -5.8%; FBPA Giardia inh: 2.0%; Sm TGR block: 20µM*; Shiga inhibitor: -7.2; LmPK inhibitor: 5.8%; Cycloheximide cs: 3.4

What do the screens show for `COc1ccc(OC)c(NC(=O)Cn2c(C)nc3ccccc3c2=O)c1`?
Tb PYK inh: -4.6%; FBPA Giardia inh: -0.1%; Sm TGR block: 7.5%; Shiga inhibitor: 81.6*; LmPK inhibitor: 0.6%; Cycloheximide cs: 32.4*

What do the screens show for `CC1(C)CC(=O)c2cnc(NC(=O)CSc3nc4ccccc4o3)nc2C1`?
Tb PYK inh: -2.1%; FBPA Giardia inh: -0.3%; Sm TGR block: -16.5%; Shiga inhibitor: 54.7; LmPK inhibitor: -0.9%; Cycloheximide cs: 15.9*

What do the screens show for `Cc1ccc(Cn2cc3c(n2)-c2c(oc(C(=O)Nc4ccc(F)cc4F)c2C)CC3)cc1`?
Tb PYK inh: 8.4%; Sm TGR block: 6.8%

What do the screens show for `CC(=O)Nc1cccc(NC(=O)c2ccc(COc3ccccc3)cc2)c1`?
Tb PYK inh: 3.7%; FBPA Giardia inh: 8.6%; Sm TGR block: -1.5%; Shiga inhibitor: 109.1*; LmPK inhibitor: -2.4%; Cycloheximide cs: 58.9*

How did O=C(NCc1ccccc1)[C@]1(C(F)(F)F)C[C@H](CCC2CCCCC2)CCCO1 do in these assays?
FBPA Giardia inh: 0.2%; Shiga inhibitor: 13.9; Cycloheximide cs: 1.4

What do the screens show for `C=CCSc1nnc(-c2ccc([N+](=O)[O-])cc2)o1`?
Tb PYK inh: -20.7%; FBPA Giardia inh: -1.1%; Sm TGR block: inconclusive; Shiga inhibitor: 80.0; LmPK inhibitor: -10.4%; Cycloheximide cs: 19.2*

How did COCCCNC(=O)c1nc2ccccc2c(=O)n1NC(=O)Nc1c(Cl)cccc1Cl do in these assays?
Tb PYK inh: -6.8%; FBPA Giardia inh: 23.2%; Sm TGR block: 21.6%; Shiga inhibitor: 13.5; LmPK inhibitor: 1.4%; Cycloheximide cs: -2.4

What do the screens show for `CC(=O)N1CC=CC1(C)C(=O)NCC1CC1` (stereo not drawn)?
FBPA Giardia inh: -2.4%

Results for Cc1cc(C(=O)N/N=C/c2ccc(O)c([N+](=O)[O-])c2)n[nH]1 ?
Tb PYK inh: -5.2%; FBPA Giardia inh: -7.0%; Sm TGR block: -7.3%; Shiga inhibitor: -3.1; LmPK inhibitor: -27.5%; Cycloheximide cs: -1.3

What do the screens show for `COc1ccc2cc1Oc1ccc(cc1)CC1c3cc(c(OC)cc3CCN1C)Oc1c(OC)c(OC)cc3c1C(C2)N(C)CC3` (stereo not drawn)?
FBPA Giardia inh: -3.3%

Results for CCOc1ccccc1-n1nnc(-c2nc(-c3ccccc3C)no2)c1C ?
Tb PYK inh: -7.3%; Sm TGR block: 16.0%

How did COc1ccccc1N1C(=O)CC(N2CCN(c3ccc(F)cc3)CC2)C1=O (stereo not drawn) do in these assays?
Tb PYK inh: 0.8%; FBPA Giardia inh: -4.6%; Sm TGR block: 44.7µM*; Shiga inhibitor: 11.6; LmPK inhibitor: -1.2%; Cycloheximide cs: -0.4

Results for S=c1[nH]c(-c2ccccc2)cn1/N=C/c1cccs1 ?
Tb PYK inh: inconclusive; FBPA Giardia inh: -0.2%; Sm TGR block: 7.0%; Shiga inhibitor: 44.7*; LmPK inhibitor: inconclusive; Cycloheximide cs: 32.2*

What do the screens show for `Cc1ccc(C(=O)Nc2ccccc2C(N)=O)o1`?
Tb PYK inh: -1.5%; FBPA Giardia inh: 4.1%; Sm TGR block: 0.0%; Shiga inhibitor: 105.5*; LmPK inhibitor: -13.9%; Cycloheximide cs: 36.9*

How did COc1ccc(N2C(=O)c3ccccc3C2=O)cc1 do in these assays?
Tb PYK inh: 0.9%; FBPA Giardia inh: 0.9%; Sm TGR block: 2.4%[57.1 µM]; Shiga inhibitor: 54.8*; LmPK inhibitor: -16.5%; Cycloheximide cs: 18.9*

What do the screens show for `On1c(-c2ccccc2)nc2ccccc21`?
Tb PYK inh: 0.4%; FBPA Giardia inh: -0.1%; Sm TGR block: -4.2%; Shiga inhibitor: 40.2; LmPK inhibitor: -15.2%; Cycloheximide cs: 12.6

How did O=C(COc1ccc2ccccc2c1Br)N1CCCC1 do in these assays?
Tb PYK inh: 1.0%; Sm TGR block: -15.0%; Shiga inhibitor: 34.6; LmPK inhibitor: -7.6%; Cycloheximide cs: 41.9*

What do the screens show for `COc1ccc(NC(=O)c2sc3nc(-c4cccnc4)ccc3c2N)cc1`?
Tb PYK inh: -7.3%; FBPA Giardia inh: -0.1%; Sm TGR block: 4.9%; Shiga inhibitor: 17.8; LmPK inhibitor: -0.6%; Cycloheximide cs: -2.1

How did COc1ccc2nc(NC(=O)CSc3nc(C)cc(=O)[nH]3)sc2c1 do in these assays?
Tb PYK inh: -19.2%; FBPA Giardia inh: -4.4%; Sm TGR block: 6.8%; Shiga inhibitor: 31.1; LmPK inhibitor: 5.1%; Cycloheximide cs: 27.0*

What do the screens show for `O=C(CSc1nnc(-c2ccc(O)cc2)o1)Nc1cccc(O)c1`?
Tb PYK inh: 0.9%; FBPA Giardia inh: 6.9%; Sm TGR block: -12.6%; Shiga inhibitor: 63.9; LmPK inhibitor: 1.9%; Cycloheximide cs: 24.0*

Bioassay records (PubChem BioAssay)
